Our source for the growth values is the supplement of paper PMC9262897, “Low-cost anti-mycobacterial drug discovery using engineered E. coli” (Nature Communications, 2022).

Counter-ions that a name gives are not always drawn. ± gives the standard deviation of the averaged measurements.

The test system of the experiment is E. coli TESEC Alr+ wild-type control. Nature of the experiment: growth (OD600 after 10 h); higher = more growth (less inhibition). The note with it: compound 0.1 mM; raw OD600 reference: median of DMSO wells 0.49, cell-free background 0.052. As to the method:
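TESEC Mtb Alr E. coli (ΔaraC ΔtolC ΔentC Δalr ΔdadX, arabinose-inducible Mtb Alr) or the Alr+ wild-type control strain, grown in defined M9-fructose medium without D-alanine in 96-well plates with Prestwick library compounds at 0.1 mM and 1% DMSO. Low Alr induction is 0.1 µM arabinose and high induction is 10 mM arabinose.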
In turn, `CCN(C(C)=O)c1cccc(-c2ccnc3c(C#N)cnn23)c1` [Zaleplon] had a growth of 0.504 ± 0.065.
Molecule `CCC1(c2ccc(N)cc2)CCC(=O)NC1=O` (stereo not given) [Glutethimide, para-amino] gave a growth of 0.445 ± 0.022.
For `C#CCN(C)[C@H](C)Cc1ccccc1` [Selegiline hydrochloride] the value was 0.441 ± 0.043; for `O=C(CCCN1CCC2(CC1)C(=O)NCN2c1ccccc1)c1ccc(F)cc1` [Spiperone], 0.509 ± 0.042; for `N[C@@H]1C[C@H]1c1ccccc1` [Tranylcypromine hydrochloride], 0.529 ± 0.055.
`C[C@]12CC[C@H](O)C[C@@H]1CC[C@@H]1[C@@H]2CC[C@]2(C)C(=O)CC[C@@H]12` [Epiandrosterone] displayed a growth of 0.252 ± 0.013.
`C[N+](C)(C)CCCCCCCCCC[N+](C)(C)C` [Decamethonium bromide] yielded a growth of 0.417 ± 0.017.
For `C[N+]1(C)[C@@H]2CC[C@H]1C[C@@H](OC(=O)C(CO)c1ccccc1)C2` (stereo not given in full) [Methylatropine nitrate], the growth was 0.707 ± 0.049.
For `C#C[C@]1(O)CC[C@H]2[C@@H]3CCC4=CC(=O)CC[C@]4(C)[C@H]3CC[C@@]21C` [Ethisterone] the value was 0.48 ± 0.055.
With `CN(C)C(=O)Oc1cc(OC(=O)N(C)C)cc(C(O)CNC(C)(C)C)c1` (stereo not given) [Bambuterol hydrochloride] the figure was 0.618 ± 0.051; with `COc1cc2c(c(OC)c1OC)-c1ccc(OC)c(=O)cc1[C@@H](NC(C)=O)CC2` [Colchicine], 0.6712 ± 0.00062; with `CCn1cc(C(=O)O)c(=O)c2cc3c(cc21)OCO3` [Oxolinic acid], 0.0605 ± 0.0014.
As for `CN(C)[C@@H]1C(=O)C(C(N)=O)=C(O)[C@@]2(O)C(=O)C3=C(O)c4c(O)cccc4[C@@](C)(O)[C@H]3[C@H](O)[C@@H]12` [Oxytetracycline dihydrate], the growth was determined as 0.0551 ± 0.00064.
As to `CCCN1C[C@H](CSC)C[C@@H]2c3cccc4[nH]cc(c34)C[C@H]21` [Pergolide mesylate], the growth came to 0.529 ± 0.017.
With `C[C@@H]1C[C@@H]([C@H](O)CC2CC(=O)NC(=O)C2)C(=O)[C@@H](C)C1` [Cycloheximide], the growth turned out to be 0.529 ± 0.06.
The molecule `NC(=O)OCCCc1ccccc1` [Phenprobamate] gave a growth of 0.562 ± 0.087.
`C[C@H](N)[C@H](O)c1ccc(O)c(O)c1` [Levonordefrin] showed a growth of 0.465 ± 0.099.
With `C[C@]12CC[C@H](O)C[C@H]1CC[C@@H]1[C@@H]2CC[C@]2(C)[C@@H](C3=CC(=O)OC3)CC[C@]12O` [Digitoxigenin], the growth is 0.439 ± 0.016.
In the case of `CO[C@]12C[C@@H](COC(=O)c3cncc(Br)c3)CN(C)[C@@H]1Cc1cn(C)c3cccc2c13` [Nicergoline], the growth worked out at 0.481 ± 0.049.
Take `OC(c1ccccc1)(c1ccccc1)C1CCNCC1` [Azacyclonol]: the growth worked out at 0.523 ± 0.032.
The molecule `C[C@]12C[C@H]3S[C@H]3C[C@@H]1CC[C@@H]1[C@@H]2CC[C@]2(C)[C@@H](O)CC[C@@H]12` [Epitiostanol] displayed a growth of 0.534 ± 0.0058.
As to `C[C@]12CC[C@@H](O)C[C@H]1CC[C@@H]1[C@@H]2CC[C@]2(C)C(=O)CC[C@@H]12` [3-alpha-Hydroxy-5-beta-androstan-17-one], the growth stood at 0.262 ± 0.011.
Consider `COc1ccc(C(CN(C)C)C2(O)CCCCC2)cc1` (stereo not given) [Venlafaxine], for which the growth was determined as 0.438 ± 0.018.
With `CC(C)[N+](C)(CCC(C(N)=O)(c1ccccc1)c1ccccc1)C(C)C` [Isopropamide iodide] the figure was 0.516 ± 0.045; with `C[C@]12CCC(=O)C=C1C=C[C@@H]1[C@@H]2CC[C@@]2(C)[C@H]1CC[C@@]2(O)CCC(=O)O` [Canrenoic acid potassium salt], 0.502 ± 0.031.
Consider `CN1[C@@H]2CC[C@H]1C[C@@H](OC(=O)C(CO)c1ccccc1)C2` (stereo not given in full) [Atropine sulfate monohydrate], for which the growth is 0.418 ± 0.017.
Regarding `CC(=O)O[C@H]1C[C@H](O[C@H]2[C@@H](O)C[C@H](O[C@H]3[C@@H](O)C[C@H](O[C@H]4CC[C@@]5(C)[C@H](CC[C@@H]6[C@@H]5C[C@@H](O)[C@]5(C)[C@@H](C7=CC(=O)OC7)CC[C@]65O)C4)O[C@@H]3C)O[C@@H]2C)O[C@H](C)[C@H]1O[C@@H]1O[C@H](CO)[C@@H](O)[C@H](O)[C@H]1O` [Lanatoside C], the growth came out at 0.528 ± 0.096.
The molecule `C[C@]12CC[C@@H]3c4ccc(OC(=O)N(CCCl)CCCl)cc4CC[C@H]3[C@@H]1CC[C@@H]2O` [Estramustine] came in with a growth of 0.399 ± 0.008.
Molecule `NCC(O)c1ccc(O)cc1` (racemic) [(+,-)-Octopamine hydrochloride] gave a growth of 0.584 ± 0.08.
Turning to `NCCc1c[nH]c2ccc(O)cc12` [Serotonin hydrochloride], the growth amounted to 0.475 ± 0.0089.
With `C[C@]12CC[C@H]3[C@@H](CCC4=CC(=O)CC[C@@H]43)[C@@H]1CC[C@@H]2O` [Nandrolone] the figure was 0.423 ± 0.015; with `COc1ccc(CCN2CCC(Nc3nc4ccccc4n3Cc3ccc(F)cc3)CC2)cc1` [Astemizole], 0.0478 ± 0.00075; with `c1ccc2c(c1)OCC(C1=NCCN1)O2` (stereo not given) [Idazoxan hydrochloride], 0.598 ± 0.015.
`C[CH2][Hg][S]c1ccccc1C(=O)[O-].[Na+]` [Thimerosal] came in with a growth of 0.216 ± 0.1.
For `C=C(C)[C@@H]1[C@H]2OC(=O)[C@@H]1[C@]1(O)C[C@H]3O[C@]34C(=O)O[C@H]2[C@]14C` [Picrotoxinin] the value was 0.479 ± 0.082.
As for `O=[N+]([O-])O[C@@H]1CO[C@H]2[C@@H]1OC[C@@H]2O` [Isosorbide mononitrate], the growth is 0.548 ± 0.053.
`C=CCC1(CC(C)C)C(=O)NC(=O)NC1=O` [Butalbital] showed a growth of 0.516 ± 0.029.
The molecule `CC(=O)NC1CCSC1=O` (racemic) [N-Acetyl-DL-homocysteine Thiolactone] yielded a growth of 0.406 ± 0.015.
For `CC(=O)[C@H]1CC[C@H]2[C@@H]3CC[C@H]4C[C@H](O)CC[C@]4(C)[C@H]3C(=O)C[C@]12C` [Alfaxalone], the growth came to 0.3925 ± 0.0021.
For `CCCCCC[C@H]1C(=O)O[C@H](C)[C@H](NC(=O)c2cccc(NC=O)c2O)C(=O)O[C@@H](C)[C@@H]1OC(=O)CC(C)C` [Antimycin A] the value was 0.428 ± 0.022.
